Assay results taken from PubChem BioAssay AID488832 (National Center for Advancing Translational Sciences (NCATS), 2010).
Inconclusive results are not listed. The source made the active and inactive calls. Calls come from the whole dose curve; as a rule, active = well fitted activation curve with a large enough effect; inconclusive = small, poorly fitted or top-dose-only effect; inactive = no such curve, though single readings can be large or run the other way.

Experiment: Confirmation Concentration-Response Assay for Enhancers of SMN2 Splice Variant Expression for Further Probe SAR
Conditions: HEK293 SMN2 exon7-luciferase splicing reporter, luminescence, 30-36 h; series mostly up to 46.1 µM; activity, positive = activation: at the top concentration
From the text: NIH Chemical Genomics Center [NCGC] NIH Molecular Libraries Probe Production centers Network [MLPCN] MLPCN Grant: R03 MH084179-01 Assay Submitter (PI): Elliot Androphy NCGC Assay Overview: Spinal muscular atrophy (SMA) is caused by insufficient levels of the survival motor neuron protein SMN. The SMN locus on chromosome 5q13 contains two inverted copies of SMN called SMN1 and SMN2 which are 99% identical at the amino acid level. SMN1 is a fully functional protein and SMN2 skips exon 7 90% of the time. Skipping of exon 7 produces non-functional protein product. 10% of the SMN2 protein includes exon 7 and is fully functional. In the SMA disease state, mutations in the SMN1 locus are the cause of the disease state. Because only 10% of SMN2 is of the fully functional form, it is not sufficient to overcome the deficiency produced by the loss of the SMN1 product. A therapy that either increase the amount of SMN2 product made or to increase the inclusion of exon 7 has been proposed for the treatment of SMA. We have designed an assay to identify small molecules that can increase the amount of functional SMN2 product by appending a luciferase reporter gene after the native SMN2 gene, such that inclusion of exon 7 in the expressed product places the luciferase sequence in frame, thus generating functional luciferase enzyme.
NCGC Assay Protocol Summary: This screen utilizes a luciferase reporter gene assay, combining the promoter with the major portion of the native SMN2 cDNA (exons 1 -7, intron 8 , exon 8 fused to luciferase) stably expressed in HEK293 cells. Compounds that increase luciferase signal presumably enhance expression of the functional SMN2 splice variant. Passaging media contained DMEM w/ glutamax (+phenol red) 10% FCS, 1x pen/strep, 200 ug/ml hygro, 1x sodium pyruvate. Assay media contained DMEM w/ glutamax (-phenol red) 10% FCS, 1x pen strep, 1x pyruvate Sequence, Parameter, Value, Description (1) Cells, 5 uL, 2000 cells/well, 1536 TC treated White solid bottom plate (2) Time, 10-12 hours, 37C 5% CO2 (3) Compound, 23 nl, MLSMR Library (4) Control Compound, 23 nL, Sodium butyrate st 4.5mM (final) conc (5) Time, 30-36 hours, 37C 5% CO2 (6) Reagent, 3 ul, One Glo (TM) from Promega (7) Time, 5-15 minutes, Room temp (8) Detector, Viewlux: luminescent read, 60 second integration, high speed 2x binning Keywords: Spinal muscular atrophy, SMA, SMN2, high throughput screening, MLSMR, MLPCN, NIH Roadmap, qHTS and NCGC
In the case of `NC(=O)C1CCN(c2nccc(-c3ccc4c(c3)OCCO4)n2)CC1`, the Potency is reported as 1090 nM (active).
With `NC(=O)C1CCN(c2nccc(-c3ccc(Br)cc3)n2)CC1` the Potency was 244 nM (active).
In the case of `NC(=O)C1CCN(c2cc(-c3ccc4c(c3)OCCCO4)ncn2)CC1`, the Potency is reported as 6140 nM (active).
In the case of `NC(=O)C1CCN(c2ncc(Br)cn2)CC1`, the “activity, positive = activation” value is reported as 4.35% (inactive).
With `CCOc1ccc(-c2csc(N3CCC(C(N)=O)CC3)n2)cc1` the Potency was 3070 nM (active).
